Calb biofilm kill: clotrimazole potentiators killing Candida biofilms, primary screen, with clotrimazole, Alamar Blue | C. albicans biofilm + clotrimazole | inhibition, % at 6 µM | hit rate 0.14% among 85,000 | AID 834, 2007;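 active means inhibition above 20%; inactive means inhibition below 20%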;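 further: preformed 24 hr biofilms exposed to compound for 48 hr; 0% = biofilm without compound and 100% = blank killed by clotrimazole plus chlorhexidine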
HePTP inhibitor: inhibitors of human HePTP phosphatase, primary screen, biochemical, absorbance, leukemia target; inhibition, % at 20 µM; recombinant HePTP phosphatase activity, OD absorbance; Tyrosine-protein phosphatase non-receptor type 7 (Homo sapiens), P35236; hit rate 0.64% among 110,000; AID 521, 2006; in the data active means inhibition above about 50%;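 further: plate controls were vehicle for no effect and reference inhibitor for full effect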
ERb SRC1 inh: inhibitors of ERβ-SRC1 coactivator interaction, primary screen, biochemical, TR-FRET, ERβ LBD, SRC-1 peptide | TR-FRET ER-beta LBD / SRC1-Cy5 peptide binding; receptor agonist-loaded with 1 µM estradiol | inhibition, % at 25.6 µM | hit rate 1.3% among 86,000 | AID 633, 2007;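 active means compounds whose percent inhibition of the receptor-coactivator binding signal exceeds about 50% in the single-dose screen, limit read from the data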;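 further: 0% = receptor plus peptide wells without compound and 100% = peptide-only wells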
Target sequence (Q92731 whole entry, looked up, the tested form may be a part): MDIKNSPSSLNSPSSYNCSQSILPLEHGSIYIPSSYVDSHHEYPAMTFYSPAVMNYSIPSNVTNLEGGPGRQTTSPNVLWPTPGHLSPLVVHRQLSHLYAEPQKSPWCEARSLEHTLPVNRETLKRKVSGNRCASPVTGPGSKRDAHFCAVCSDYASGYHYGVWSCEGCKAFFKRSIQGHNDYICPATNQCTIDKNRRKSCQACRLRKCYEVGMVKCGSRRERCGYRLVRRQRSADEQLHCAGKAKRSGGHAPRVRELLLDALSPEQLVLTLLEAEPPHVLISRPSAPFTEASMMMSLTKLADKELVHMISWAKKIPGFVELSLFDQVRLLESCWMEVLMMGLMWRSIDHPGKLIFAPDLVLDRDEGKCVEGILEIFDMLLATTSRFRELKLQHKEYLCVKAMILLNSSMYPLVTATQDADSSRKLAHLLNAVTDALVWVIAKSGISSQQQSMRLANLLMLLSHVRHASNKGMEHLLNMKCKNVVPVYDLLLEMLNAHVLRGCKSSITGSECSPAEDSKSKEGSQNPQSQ
Smad3 FoxH1 inh: Smad3/FoxH1 peptide binding inhibitors, primary screen, biochemical, TR-FRET. Mothers against decapentaplegic homolog 3 (Homo sapiens), P84022. TR-FRET Smad3/Dy647-FoxH1 peptide binding, europium anti-His. inhibition, % at 25 µM. hit rate 0.29% among 88,000. AID 630, 2007;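 active means compounds that reduce the energy-transfer binding signal between the protein and its labelled peptide by more than half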;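 further: 0% = Smad3 plus labelled peptide maximal FRET and 100% = peptide-only background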
ERa coact pot: enhancers of ERα–SRC-1 coactivator binding, primary screen, biochemical, TR-FRET, ERα LBD, low estradiol | Estrogen receptor (Homo sapiens), P03372 | TR-FRET ERalpha-LBD/SRC-Cy5 coactivator binding, 2 h; 100 = basal binding, no effect | coactivator binding (% of control), % at 25.6 µM | hit rate 1.3% among 86,000 | AID 639, 2007; in the data active means activity above about 200%;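 further: binding measured in presence of low estradiol as agonist stimulus; 0% = peptide alone without receptor and 100% = receptor with peptide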
ERa SRC1 inh: ERα–SRC-1 coactivator interaction inhibitors, primary screen, biochemical, TR-FRET, ERα LBD, estradiol-bound | Estrogen receptor (Homo sapiens), P03372 | TR-FRET ER-alpha LBD / SRC-1 peptide | inhibition, % at 25.6 µM | hit rate 1.7% among 86,000; in the data active means inhibition above about 50%;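 further: 0% = receptor plus peptide control and 100% = peptide only without receptor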
Active calls of the source: *; . = no result given; [ ] = dose if it differs, or a comment. Sampled rows, rich in hits. Any-hit rate of the full collection: about 2.9%.

SMILES | Calb biofilm kill | HePTP inhibitor | ERb SRC1 inh | Smad3 FoxH1 inh | ERa coact pot | ERa SRC1 inh
CCC1=NN(C(=O)CCc2ccccc2)C(O)(c2ccncc2)C1 (stereo not drawn) | . | -3 | . | . | . | .
O=C1c2ccccc2C(=O)N1Cc1nc2ccccc2c(=O)n1Cc1ccccc1 | . | 8 | . | . | . | .
O=C(NCCc1ccccc1)C1CCN(S(=O)(=O)c2cccnc2)CC1 | 22* | 2 | -3 | 4 | 114 | 58*[fluorescence artefact?]
Nc1nc2c(c(=O)[nH]1)CN(CCCN1CCOCC1)CN2 | . | . | . | 72* | . | .
COc1ccc(CCNC(=O)/C=C/c2ccc([N+](=O)[O-])cc2)cc1 | . | 75* | . | . | . | .
Cc1nn(Cc2ccccc2)c(C)c1NC(=O)CSc1nnc(-c2cc(Cl)ccc2O)n1C | . | -5 | 47 | 1 | 58 | 53*
COC(=O)c1ccc(CSc2ncn[nH]2)o1 | 7 | -9 | 86*[fluorescence artefact?] | 4 | 107 | -8
O=c1c2ccccc2c(=O)c2c1c(O)cc1sc3ccccc3[nH]c12 | . | -18 | . | . | . | .
COC1=CC(CC(=O)c2ccc(OC)c(OC)c2)C(C(=O)c2ccccc2Cl)C=C1OC (stereo not drawn) | . | 5 | . | . | . | .
O=C(NCCN1CCCCCC1)c1ccc(CS(=O)(=O)c2ccc(Br)cc2)o1 | 4 | 11 | 50 | 15 | 66 | 81*[fluorescence artefact?]
O=C(NCc1ccco1)c1cc2c(s1)CSC2 | 5 | 10 | 65* | 5 | 77 | 71*
COc1cc(C2NC(=O)NC(C)=C2C(=O)Nc2ccc(C)cc2)cc(OC)c1OC (stereo not drawn) | . | 4 | . | . | . | .
CSc1nc(SCC(=O)NCc2ccco2)c2c3c(sc2n1)CN(C)CC3 | 8 | 5 | 35 | 11 | 58 | 52*[fluorescence artefact?]
COc1ccc(NC(=O)CCCOc2ccc(Cl)cc2Cl)c(OC)c1 | . | 4 | . | . | . | .
CCc1cccc(CC)c1NC(=O)c1ccc(-c2ccccc2)cc1 | . | 2 | . | . | . | .
C=C(CC(=O)O)C(=O)O (tested in a mixture with another compound) | . | . | . | 87* | . | .
CCc1ccc(NC(=O)c2noc3c2CCCCC3)cc1 | -1 | 7 | 6 | -19 | 118 | 13
C/C(N[O-])=C(\C)[N+]([O-])=[Co].C/C(N[O-])=C(\C)[N+]([O-])=[Co].CC(=N\[O-])/C(C)=N/[O-].CC(=N\[O-])/C(C)=N/[O-].[CH3-].[CH3-] | . | . | . | 10 | . | .
COc1ccc(OC)c(/C=C2/C=C(c3cccc4ccccc34)OC2=O)c1 | . | -6 | . | . | . | .
O=C1C=CC(=O)C(/C(=C/NCc2ccccc2)[N+](=O)[O-])=C1 | . | 104* | . | . | . | .
CCOC(=O)C1=C(C)N=c2s/c(=C\c3ccc(OC)c(OC)c3OC)c(=O)n2C1c1ccccc1 (stereo not drawn) | . | -13 | . | . | . | .
COc1ccc(OC)c(/C=C2/C(=O)NC(=O)N(c3ccc(C(C)C)cc3)C2=O)c1 | . | 10 | . | . | . | .
O=C(CSc1nc2sc3c(c2c(=O)n1Cc1ccco1)CCC3)N1CCc2ccccc21 | 4 | 8 | 36 | -43 | 344* | 36
CN(/N=C/c1cccnc1)c1cnn(-c2ccc(F)c(Cl)c2)c(=O)c1Cl | 1 | . | 37 | -26 | 125 | 61*
COc1cccc(-c2nc(CS(=O)(=O)CC(=O)Nc3cc(C)ccc3C)c(C)o2)c1 | 8 | 9 | 12 | -6 | 214*[fluorescence artefact?] | 16
SMILES | Calb biofilm kill | HePTP inhibitor | ERb SRC1 inh | Smad3 FoxH1 inh | ERa coact pot | ERa SRC1 inh
COc1cc(-c2ncnn2-c2sc3c(c2C#N)CCCC3)ccc1O | . | 9 | . | . | . | .
CN(C)c1ccc(NC(=O)CN2C(=O)CC(c3ccccc3)=Nc3ccccc32)cc1 | 3 | 5 | 66*[fluorescence artefact?] | 5 | 38 | 93*[fluorescence artefact?]
O=C1NC(=Nc2ccc(Br)cc2)S/C1=C\c1ccc([N+](=O)[O-])cc1 | . | -4 | . | . | . | .
COc1cc(NC(=O)c2ccc3c(c2)C(=O)N(C2CCCCC2)C3=O)c(C(=O)O)cc1OC | . | 103* | . | . | . | .
C=C(C)CNC(=S)Nc1ccccn1 | . | 103* | . | . | . | .
CCOC(=O)c1c(NC(=O)CSc2nnc(C)s2)sc2c1CCCCC2 | 3 | . | 2 | -3 | 137 | 2
O=C(CCCN1C(=O)/C(=C/c2ccc(F)cc2)SC1=S)Nc1ccc(C(=O)O)cc1 | . | 102* | . | . | . | .
COc1ccc(NC(=O)Cn2nnc(-c3ccccc3NC(=O)c3cccs3)n2)cc1 | 5 | 10 | 30 | 0 | 237*[fluorescence artefact?] | 33
O=C(Nc1sc2c(c1C(=O)NCc1ccco1)CCCC2)c1ccc2c(c1)OCO2 | -3 | -4 | 62*[fluorescence artefact?] | -6 | 136 | 14
COc1ccc(CN2CCN(C(=O)c3ccc([N+](=O)[O-])cc3)CC2)cc1OCc1ccccc1 | . | 6 | . | . | . | .
C[C@]12CC[C@H](O)C[C@@H]1CC[C@H]1[C@H]2CC[C@]2(C)[C@@H]1CC[C@H]2c1cc(C(F)(F)F)n[nH]1 | . | . | . | 4 | . | .
Oc1ccc(CNc2ccccc2F)c2cccnc12 | -6 | 6 | 62*[fluorescence artefact?] | 15 | 91 | 20
COCCCNC(=O)c1ccc2c(=O)n(Cc3ccc4c(c3)OCO4)c(=S)[nH]c2c1 | 14 | . | 47 | 6 | 121 | 58*
CC(C)c1cc(Nc2nccs2)cc(C(C)C)c1O | . | 84* | . | . | . | .
CC(Oc1ccc(Cl)cc1Cl)C(=O)N1CCN(Cc2ccccc2)CC1 (stereo not drawn) | . | 7 | . | . | . | .
O=[N+]([O-])c1ccc(Cl)cc1NCc1ccccc1 | . | 7 | . | . | . | .
CCCCOc1ccc(-c2nnc(-c3ccncc3)o2)cc1 | 4 | 11 | 2 | 9 | 114 | 4
O=C(O)CN1C(=O)/C(=N/N2C(=O)CSC2=S)c2ccccc21 | . | 63* | . | . | . | .
COc1cc(/C=C2\N=C(c3ccccc3)OC2=O)cc(Br)c1OCc1c(C)no[n+]1[O-] | . | 4 | . | . | . | .
CCc1ccc(/C=C2/C(=O)NN(c3ccc(C)cc3)C2=O)cc1 | . | 5 | . | . | . | .
Cc1ccc(S(=O)(=O)C2(C(=O)N3CCCCCC3)CC2)cc1 | 4 | 11 | 80*[fluorescence artefact?] | -5 | 108 | -17
CCCn1c(=O)c2ccccc2n2c(SCC(=O)Nc3cc(C)on3)nnc12 | 3 | 4 | 100*[fluorescence artefact?] | 10 | 93 | 7
COc1ccc2cc3cc(C(=O)Nc4ccc5c(c4)OCO5)oc3nc2c1 | 8 | -1 | 39 | -17 | 159 | 23
N#Cc1c(N)nc(SCC(=O)NC2CCCCC2)c(C#N)c1-c1ccc(Cl)cc1 | 8 | 0 | 51*[fluorescence artefact?] | 7 | 122 | 66*[fluorescence artefact?]
O=C1ON=C(c2ccccc2)/C1=C\c1ccccc1OCc1ccc(F)cc1 | . | 1 | . | . | . | .
SMILES | Calb biofilm kill | HePTP inhibitor | ERb SRC1 inh | Smad3 FoxH1 inh | ERa coact pot | ERa SRC1 inh
Nc1ccc2nc(-c3cc(Cl)c(N)c(Cl)c3)[nH]c2c1 | 7 | . | 47 | 22 | 4 | 95*[fluorescence artefact?]
Cn1c(C(=O)NCCN2CCOCC2)cc2c(=O)n(C)c3ccccc3c21 | 12 | 8 | -5 | -6 | 90 | -5
COc1ccc(CCn2c(C)cc(C(=O)CSc3nnnn3-c3ccccc3)c2C)cc1OC | 5 | 6 | -30 | 16 | 190 | 65*[fluorescence artefact?]
NC(=O)CSc1nnc(Cc2csc(Nc3ccccc3)n2)n1Cc1ccccc1 | 10 | 10 | 0 | 86* | 111 | -2
Cc1occc1-c1nnc2sc(-c3ccc(-c4ccc(Cl)cc4)o3)nn12 | . | -4 | . | . | . | .
O=c1c2c3c(sc2nc2sc(C4CC4)nn12)CCCC3 | 5 | 12 | 12 | -9 | 234* | 11

Screening data: PubChem BioAssay, several laboratories
